High-throughput results as filed in PubChem BioAssay.
The list is not random: actives were taken first. Their share in the collection is about 9%.
LMNA splice mod: LMNA splicing modulation; HeLa LMNA splicing GFP/RFP minigene ratio, 48 h; Potency, µM (titrated, usually from 46.1 µM), for the others: top-dose ratio change, negative = inhibition, usual class: inhibitors; 200,000 compounds, 0.01% hits; active = well fitted inhibition curve with a large enough effect in the signal ratio, with a control signal flat, not every such curve was filed as active; inconclusive = small, poorly fitted or top-dose-only effect, or effect the other way, or a change in a side signal; the % refers to the signal ratio; also: % is scaled to controls: 0 for no effect and ±100 for the full control effect
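S3 HeLa stable clones carrying a lamin A-EGFP splicing minigene plus DsRed2 were seeded at 600 cells/well in Opti-MEM with 2% FBS, pin-dosed and incubated 48 h at 37°C. Acumen cytometry (488 nm) gave the GFP/RFP total-intensity ratio.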
HTT ATP protect: protects HTT-Q103 PC12 cells, measured by ATP; 230,000 compounds, 0.14% hits; PC12 HTT-Q103 induced, cytoprotection, ATP luminescence, 40 h; Potency, µM (doses to about 56.4 µM), inactives show cytoprotection (ATP increase), actives largely listed as activators; AID 1471; also: % of control where 0% means no effect; nearly all actives have a fitted effect of over 45% in size
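Cells were plated at 1500 per well in phenol red-free DMEM with 5% equine and 5% calf serum. Tebufenozide (100 nM final) and compounds were added, then ATPlite reagent, and luminescence was read.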
KinaseGlo FLuc: blocks Kinase-Glo luciferase, a counter-screen artifact | Q27757 | Kinase-Glo luciferase, ATP luminescence, 8 min | Potency, µM (series often up to 38.3 µM), without a hit: top-dose activity change, negative = inhibition, hits mostly inhibitors | 200,000 compounds, 0.28% hits | AID 1379; also: % is scaled to controls: 0 for no effect and ±100 for the full control effect; nearly all actives have a fitted effect of over 60% in size
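Compounds were added to a substrate mix at pH 7.2 (50 mM imidazole, 10 uM ATP, within the enzyme's linear range), followed by Kinase-Glo detection reagent; luminescence was measured after 8 minutes at ambient temperature.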
HPGD inh: inhibitors of human 15-hydroxyprostaglandin dehydrogenase (HPGD). P15428. purified HPGD, NADH fluorescence kinetic, PGE2 substrate. Potency, µM, without a hit: top-dose activity change, negative = inhibition, actives largely listed as inhibitors. 150,000 compounds, 4.3% hits. AID 894; active = well fitted inhibition curve with a large enough effect, not every such curve was filed as active; inconclusive = small, poorly fitted or top-dose-only effect, or another doubt; inactive = no such curve, though single readings can be large or run the other way; also: % is scaled to controls: 0 for no effect and ±100 for the full control effect
Target sequence (P15428 whole entry, looked up): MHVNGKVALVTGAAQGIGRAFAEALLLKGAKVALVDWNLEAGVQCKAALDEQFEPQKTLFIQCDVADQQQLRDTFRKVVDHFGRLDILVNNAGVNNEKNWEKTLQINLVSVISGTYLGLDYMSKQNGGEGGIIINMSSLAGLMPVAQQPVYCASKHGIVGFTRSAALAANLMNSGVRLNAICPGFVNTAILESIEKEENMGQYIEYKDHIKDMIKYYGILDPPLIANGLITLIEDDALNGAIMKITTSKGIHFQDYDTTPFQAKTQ
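20 nM HPGD preincubated 15 min at room temperature with compound in 50 mM Tris-HCl pH 8, 0.01% Tween 20. Started with 1 mM NAD+ and 30 uM prostaglandin E2; NADH fluorescence (360/450 nm) read 5 times over 30-s intervals, last minus first.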
ALDH1A1 block: inhibitors of human aldehyde dehydrogenase 1A1; Purified ALDH1A1, NADH fluorescence, propionaldehyde substrate; Potency, µM (highest dose often 75.3 µM), for the others: at the top dose activity, negative = inhibition, actives largely listed as inhibitors; 220,000 compounds, 7.3% hits; P00352; active = well fitted inhibition curve with a large enough effect, not every such curve was filed as active; inconclusive = small, poorly fitted or top-dose-only effect, or another doubt; inactive = no such curve, though single readings can be large or run the other way;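 also: plate controls were no enzyme wells and a reference inhibitor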
Target sequence (P00352 whole entry, looked up): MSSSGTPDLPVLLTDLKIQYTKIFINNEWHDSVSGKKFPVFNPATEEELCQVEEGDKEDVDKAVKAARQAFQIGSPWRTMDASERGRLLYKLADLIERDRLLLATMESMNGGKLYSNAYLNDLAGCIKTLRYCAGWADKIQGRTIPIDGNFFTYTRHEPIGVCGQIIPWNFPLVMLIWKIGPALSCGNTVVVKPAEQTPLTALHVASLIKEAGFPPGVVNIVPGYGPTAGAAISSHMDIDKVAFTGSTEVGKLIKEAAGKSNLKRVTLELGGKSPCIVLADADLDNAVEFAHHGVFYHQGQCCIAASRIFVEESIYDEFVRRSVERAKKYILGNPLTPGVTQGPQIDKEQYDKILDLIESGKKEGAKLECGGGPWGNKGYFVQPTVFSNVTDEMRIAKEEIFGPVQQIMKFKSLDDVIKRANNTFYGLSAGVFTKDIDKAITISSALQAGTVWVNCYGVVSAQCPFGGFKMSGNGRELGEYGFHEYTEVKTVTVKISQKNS
HTT aggregate: mutant huntingtin aggregation inhibition; PC12 HttQ103-GFP aggregates, Acumen cytometry, 40 h; Potency, µM (doses to about 46.1 µM), for inactives: at the highest dose activity change, negative = inhibition, usual class: inhibitors; 220,000 compounds, 1.1% hits; also: % is scaled to controls: 0 for no effect and ±100 for the full control effect; nearly all actives have a fitted effect of over 60% in size
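Multiplexed with ATP-based cell death, this channel scores GFP aggregates in PC12 cells expressing inducible HTTex1-Q103-GFP. Induction used 100 nM tebufenozide; compounds were tested in concentration series.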
* marks the source's active call; other numbers are inactive results; ? = inconclusive; nt = no result given; ! = not confirmed by another sample; [ ] = dose if it differs, or a comment. Unless noted, calls follow the shape of the dose curve; as a rule, active = well fitted curve in the direction sought with a large enough effect; inconclusive = small, poorly fitted or top-dose-only effect, or another doubt; inactive = no such curve, though single readings can be large; an effect the other way counts as inactive or inconclusive. Potency is read from the fitted curve at half-maximal effect.

SMILES	LMNA splice mod	HTT ATP protect	KinaseGlo FLuc	HPGD inh	ALDH1A1 block	HTT aggregate
CC1(C)CC(=O)C2=C(C1)Nc1ccccc1N=C2	-0.9%	35.9%[1.9 µM]	-17.8%	-12.0%	1.78µM*	-7.6%
O=C(Nc1nnc(CC(c2ccccc2)c2ccccc2)s1)c1ccco1	-2.8%	-8.1%	-1.4%	-3.3%	-1.5%	?
COc1ccc(NC(=O)CN(C)S(=O)(=O)c2cccc3cccnc23)cc1	-7.9%	-15.9%	-4.2%	-21.0%	?	15.9%
O=C(Nc1ccc(N2CCOCC2)c(Cl)c1)c1ccc(Cl)cc1	?	-110.8%	1.9%	nt	-11.7%	?
CC(C)C(NC(=O)CSCc1ccc([N+](=O)[O-])cc1)C(C)C	?	-13.3%[10 µM]	0.1%	10µM*	-10.5%	?
O=C(O)CCC1(C(=O)O)OCCc2ccccc21 (centres undefined)	-9.9%	?	1.4%	-18.6%	-1.9%	-4.6%
Cc1ccc(NC(=O)Cn2cc3c(n2)CCC(C)C3)cc1 (centres undefined)	-10.1%	-14.0%	2.2%	2.1%	8.6%	-9.9%
O=C(COC(=O)c1ccc(Cl)s1)c1cc2ccccc2o1	-5.9%	-13.7%	-5.3%	35.5µM*	?	3.0%
O=C(CONS(=O)(=O)c1ccc(Cl)cc1)NCCNc1ncc(C(F)(F)F)cc1Cl	-12.0%[46 µM]	-58.0%	0.1%	nt	12.6µM*	-31.6%
CCN(CC)S(=O)(=O)c1cccc(NC(=S)NC(=O)/C=C/c2ccc(S(=O)(=O)N3CCOCC3)cc2)c1	?	7.7%[10 µM]	-1.7%	-10.6%	0.3%	?
CCc1cc(C(=O)OC)c(NC(=O)CC2NCCNC2=O)s1 (centres undefined)	-5.5%	-16.3%	3.2%	-17.8%	-10.1%	-1.6%
O=S(=O)(c1ccccc1)c1nc(-c2ccco2)oc1NCCCn1ccnc1	6.8%	-10.8%[0.074 µM]	4.1%	-23.2%	25.1µM*	11.4%
CC[C@H](C)[C@@H](NC(=O)O[C@@H]1C(=O)c2cc(Br)ccc2O[C@H]1c1ccc2c(c1)OCO2)C(=O)OC	12.5%	-6.3%	-0.2%	-5.1%	25.1µM*!	5.1%
COc1ccc(Cc2nnc(N)s2)cc1OC	-7.3%	2.0%[1.9 µM]	7.1%	31.6µM*	28.2µM*	11.1%
CCN1CCN(C(=O)CN(C)S(=O)(=O)c2cc(C)ccc2OC)CC1	nt	13.8%[10 µM]	-5.1%	nt	?	12.4%[9.22 µM]
O=C(O)c1ccc(COc2ccc3c(c2)CCC3)cc1	nt	10.4%[10 µM]	nt	nt	nt	-11.6%[9.22 µM]
COc1ccc(N2CCN(C(=O)/C=C/c3ccco3)CC2)cc1	?	-27.1%	-3.8%	nt	22.4µM*	?
CC(=O)N1CCN(C2=NC(=O)/C(=C\c3cccs3)S2)CC1	?	21.5%[10 µM]	0.8%	nt	-7.2%	7.5%[9.22 µM]
NNC(=O)C12CC3CC(C1)CC(n1ncnn1)(C3)C2	-8.2%	nt	-3.4%	-2.4%	3.55µM*	-20.5%
CCCc1nc(N2CCCC2)c(C#N)c2c1CCCC2	17.2%	-40.1%	-2.1%	?	?	-19.6%
CC(C)c1nnc(SCc2ccc(CSc3nnc(C(C)C)n3N)cc2)n1N	1.8%	20.3%	2.2%	-8.2%	-1.8%	18.8%
COCC(C)n1c(C)cc(C(=O)COC(=O)c2ccc(N3CCCC3=O)cc2)c1C (centres undefined)	7.8%	-3.9%	19.0%	-13.1%	25.1µM*	-10.1%
COc1ccc(NC(=O)NC2CCN(C(C)C)CC2)c(OC)c1	-6.6%	7.6%	7.4%	-7.8%	8.9%	2.5%[1.84 µM]
COc1cc2c(cc1OC)C(C)N(C(C)=O)CC2 (centres undefined)	-11.8%	6.9%[10 µM]	0.0%	-11.2%	1.8%	-22.6%
O=C(OCc1nnc(-c2ccccc2)o1)c1ccc2ccccc2n1	9.4%	19.6%	-0.7%	25.1µM*	5.2%	-18.1%
SMILES	LMNA splice mod	HTT ATP protect	KinaseGlo FLuc	HPGD inh	ALDH1A1 block	HTT aggregate
CC(NC(=O)c1ccc(CS(=O)(=O)c2ccc(Cl)cc2)o1)c1ccc2c(c1)OCCO2 (centres undefined)	?	0.9%	4.8%	-8.8%	?	-3.9%[9.22 µM]
COc1ccc(C(=O)OCCNC(=O)c2c(Cl)nc3ccccn23)cc1	0.9%	-14.5%[10 µM]	4.3%	25.1µM*	-0.2%	9.6%
CS(=O)(=O)N1CCc2cc(-c3csc(NC(=O)Cc4ccccc4)n3)ccc21	?	-21.2%[10 µM]	2.8%	-4.1%	?	7.7%
Cc1ccc(-n2c(Cc3noc4ccccc34)n[nH]c2=S)cc1	nt	0.5%	5.4%	nt	14.1µM*	-11.8%
CCCCCCN(C(=O)CCCCCN1C(=O)NC(c2ccc(Cl)cc2)C(C(=O)OCc2ccccc2)=C1C)C(C(=O)NCCCC)c1ccc(OCC(=O)OC)c(C(=O)OC)c1 (centres undefined)	-0.4%	-8.9%	-6.9%	-14.3%	-4.8%	-14.2%
CC1(C)CC(=O)C(C(C2=C(O)CC(C)(C)CC2=O)c2ccco2)C(=O)C1 (centres undefined)	10.2%	14.2%	-4.4%	10µM*	?	23.6%
O=[N+]([O-])c1cc(/C=N/O)ccc1N1CCCC1	?	-20.5%	0.2%	nt	11.2µM*	-3.1%
CNC(=O)c1cc2c(s1)CCCCCC2	-12.7%	-18.5%[0.074 µM]	-1.1%	-9.8%	?	-16.5%
CC1CN(c2ccccc2)C(=O)CS1 (centres undefined)	11.7%	3.7%	3.0%	15.8µM*	15µM*	-5.7%
O=S(=O)(c1cccc2nsnc12)N1CCN(c2ccccc2F)CC1	?	11.2%[10 µM]	2.3%	nt	22.4µM*	2.5%[9.22 µM]
Cc1cccc(NC(=O)CCS(=O)(=O)c2cccc3nsnc23)c1C	1.0%	-5.9%	-0.5%	?	25.1µM*	27.1%
O=C(NCc1ccccc1)C1CCC(CNc2c(N3CCCCC3)c(=O)c2=O)CC1 (centres undefined)	-6.4%	nt	-2.4%	20µM*	4.5%	-0.3%
Cc1cc(C(=O)CN2C(=O)c3ccccc3S2(=O)=O)c(C)n1-c1ccccc1	8.1%	-108.1%[10 µM]	-1.1%	-7.6%	?	-31.6%
CCCNC(=O)c1c(N)n(-c2cc(OC)cc(OC)c2)c2nc3ccccc3nc12	-9.4%	-21.1%[0.074 µM]	-1.6%	?	?	17.8µM*
Cc1c(NS(=O)(=O)c2ccccc2)cc(Cl)c(O)c1C	21.7%	18.8%[10 µM]	1.5%	31.6µM*	22.4µM*	-5.8%
S=C(NCC1CCCO1)Nc1ccccc1Cl (centres undefined)	19.3%	nt	-6.8%	12.6µM*	0.3%	-2.9%
Cc1ccc(C)c(/C(O)=C2\C(=O)C(=O)N(CCCn3ccnc3)C2c2ccncc2)c1 (centres undefined)	7.0%	-10.8%[10 µM]	6.7%	28.2µM*	?	-16.2%
Cc1ccc(NC(=S)NNC(=O)c2ccc(N3CCOCC3)c([N+](=O)[O-])c2)cc1C	4.1%	7.3%[10 µM]	1.2%	-12.6%	3.98µM*	13.0%
